Screens from PubChem BioAssay.
Most compounds without a hit are left out; they make up all but 2% or so of the library.
Beta cell apopt: blocks beta cell apoptosis; hit rate 0.8% among 300,000; protection from apoptosis, % (test concentration not listed); AID 435005; INS-1E cytokine-induced death, ATP luminescence, 48 h; percent of positive-control rescue, neutral wells zero;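 active = Every replicate reaches about 75%, or at least half do and their mean reaches it too, limit read from the data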;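 note: higher means more ATP so stronger rescue from cytokine killing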
Shn3 3UTR inh: reduces Shn3 3'UTR luciferase signal in osteoblasts. inhibition, % at 12.5 µM. Clone20 osteoblast Shn3 3'UTR firefly luciferase, 24 h. hit rate 0.52% among 360,000;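 active = mean inhibition of at least 75% with every replicate also reaching 75%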
Calb FLC: affects C. albicans growth with fluconazole; C. albicans CaCi-2 (fluconazole-resistant clinical isolate) + fluconazole, Alamar Blue growth, 48 h; growth inhibition, % (no concentration beside the values); hit rate 0.57% among 300,000; AID 1979;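 active = growth inhibition above about 58% in most replicates, limit read from the data, passing the limit was not always enough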;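 note: all wells also contain fluconazole at 8 µg/ml as a sub-toxic cotreatment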
Jurkat NFkB inh: inhibitors of the PMA/ionomycin-induced NF-kB reporter in Jurkat cells; PMA/ionomycin-induced NF-kB luciferase reporter, luminescence; AID 435003; inhibition, % at 4 µM; hit rate 0.53% among 330,000; in the data active = inhibition above about 50%
697 NFkB inh: inhibitors of the PMA/ionomycin-induced NF-kB reporter in 697 B cells | inhibition, % at 4 µM | hit rate 0.33% among 330,000 | 697 B-cell NF-kB luciferase reporter, 16 h; in the data active = inhibition above about 35%
Hits are given with their value; – = inactive; ? = inconclusive; · = not tested or not shown.

SMILES	Beta cell apopt	Shn3 3UTR inh	Calb FLC	Jurkat NFkB inh	697 NFkB inh
CC(C)(C)C(=O)NC(=S)NNC(=O)c1sc2ccccc2c1Cl	–	91	88	–	–
CC(C)n1cc(CNC(=O)C2CCC(=O)N(Cc3ccccc3F)C2)cn1 (configuration not stated)	–	–	–	–	–
CC(=O)Oc1cc(C(=O)OCC(=O)NC23CC4CC(CC(C4)C2)C3)cc(OC(C)=O)c1OC(C)=O	·	91	·	·	·
Cc1csc2ncnc(N3CCN(S(=O)(=O)c4cccc(C(F)(F)F)c4)CC3)c12	95	?	–	–	–
COc1cccc(CN(C)C(=O)C2CC(=O)N(c3ccc4c(c3)OCCO4)C2)c1 (configuration not stated)	·	–	–	–	–
CCCOc1cccc(-c2cc(C(=O)NNC(=S)NCC)c3ccccc3n2)c1	–	–	84	–	–
O=C(O)c1ccccc1-c1ccccc1C(=O)Nc1ccc2c(c1)CCC2	–	–	–	–	–
CCNc1nc(N)nc(-c2cc(Cl)ccc2O)n1	–	–	80	–	–
CCc1ccc(NC(=S)NC2CCN(Cc3ccccc3)CC2)cc1	–	–	–	–	–
O=C(Nc1ccc(N2CCCCC2)cc1)c1cccnc1	–	–	–	–	–
C=C1C(=O)[C@]23C[C@H]1CC[C@H]2[C@]1(C)[C@@H](O)CC[C@@](C)(C(=O)O)[C@H]1C[C@@H]3O	·	–	·	·	·
O=C(CCl)N=c1sccn1Cc1cccc2ccccc12	·	–	–	·	·
CCOc1ccc(-c2cc(CCCC(=O)Nc3cc(OC)ccc3OC)no2)cc1	–	–	–	–	–
Cc1oc2c(c1C(=O)N1CCC(C)CC1)C(=O)c1ccccc1C2=O	110	·	–	–	–
CC(=O)N1CCN(C(=O)CN2C(=O)NC(C)(c3ccc4ccccc4c3)C2=O)CC1 (configuration not stated)	–	–	·	–	–
OCC1OC(n2cnc3ncccc32)C(O)C1O (configuration not stated)	·	–	·	·	·
O=C(CCl)Nc1cn(-c2ccccc2)nc1-c1ccc(F)cc1	–	96	–	–	–
O=C(Nc1cccc(Cl)c1)C1CCCN(C2=NS(=O)(=O)c3ccccc32)C1 (configuration not stated)	·	–	·	–	–
CC(C)CCCCCCNC(=S)Nc1ccc(S(=O)(=O)N2CCOCC2)cc1	98	–	–	–	–
CCN(CC)C(=O)c1ccc(S(=O)(=O)N2CCC(c3nc4ccccc4s3)CC2)cc1	99.8	–	–	–	–
CCOC(=O)N1CCN(C(=O)CSCC(=O)Nc2nc(-c3ccc(-c4ccccc4)cc3)cs2)CC1	89	–	–	–	–
O=C(NCCc1ccccc1)[C@@H]1CC=C[C@@H]2CCN(Cc3ccc(Cl)c(Cl)c3)C(=O)[C@@H]21	99	–	–	–	–
CC(=O)C1=C(C)NC(SCC(=O)c2ccc(Cl)cc2Cl)=C(C#N)C1c1ccco1 (configuration not stated)	104.6	–	–	–	–
NS(=O)(=O)c1ccc(CCNC(=O)c2coc3ccccc3c2=O)cc1	·	–	–	–	–
O=[N+]([O-])CC(c1ccccc1)c1c[nH]c2ccccc12 (configuration not stated)	–	–	–	–	–
SMILES	Beta cell apopt	Shn3 3UTR inh	Calb FLC	Jurkat NFkB inh	697 NFkB inh
Cc1ccc(S(=O)(=O)N2C[C@H]3N(C(=O)OC(C)C)N(C(=O)OC(C)C)C[C@H](OC(=O)Nc4c(C)noc4C)[C@@]3(O)C2)cc1	·	–	·	·	·
O=C(CSc1nnc(-c2ccccc2)o1)NC1CCCC1	–	–	–	–	–
Cc1ccc(-n2c(SCC(=O)c3c(N)n(C)c(=O)n(C)c3=O)nc3sc4c(c3c2=O)CCCC4)c(C)c1	102	–	–	–	–
CCOCCCNC(=O)CCN1C(=O)c2ccccc2Sc2ncccc21	–	–	–	–	–
COc1ccc(/C=C/c2nc3ccccc3n2C)cc1	105.6	–	–	–	–
CN(C)c1ccc(NC(=S)NC23CC4CC(CC(C4)C2)C3)cc1	111	–	–	–	–
Nc1ccc(C(=O)N/N=C\c2ccc(OC(=O)c3ccccc3Cl)cc2)cc1	–	–	79	–	–
O=[N+]([O-])CC(c1ccccc1)P(=O)(c1ccccc1)c1ccccc1 (configuration not stated)	–	–	94	–	–
COc1ccc(Br)cc1CN1CCN(Cc2c[nH]c3ccccc23)CC1	79	–	–	–	–
Cc1cc(NC(=O)CN2C(=O)/C(=C/c3ccc(C(C)C)cc3)SC2=S)no1	·	–	·	·	·
CC1CCN(S(=O)C23CC4CC(CC(C4)C2)C3)CC1 (configuration not stated)	–	–	–	–	–
CCCCCCCC[n+]1c(C)n(-c2ccccc2)c2ccc(NC(C)=O)cc21	102	–	?	–	–
Cc1cc(C(=O)NNC(=O)c2ccc(Cl)cc2)c2ccccc2n1	–	–	·	–	–
O=C(Nc1ccc(OCC(=O)N2CCC(Cc3ccccc3)CC2)cc1)c1ccco1	98.1	–	–	–	–
CN1CCc2c(sc(NC(=O)c3cc4cc([N+](=O)[O-])ccc4s3)c2C(N)=O)C1	·	·	97	·	·
COc1ccc(/C=N/N2C(=O)CSC2=S)cc1	–	–	–	–	–
Cn1cc(CNCc2cn[nH]c2-c2ccc(F)cc2)c(-c2ccc3c(c2)OCCO3)n1	–	–	·	–	–
CC(C)CCNC(=O)NC(=O)COC(=O)CNC(=O)C1CCCCC1	–	–	–	–	–
COC(=O)c1c(C(=O)OC)c(-c2ccc(Cl)c(Cl)c2)n2c1CCC2	–	–	111	–	–
COCCn1c(SCC(=O)Nc2cc(C)on2)nc2c(c1=O)SCC2	–	–	–	–	–
O=C(NCc1ccc(F)cc1)c1ccc(CS(=O)(=O)Cc2ccccc2F)o1	–	–	94.6	–	–
O=C(Oc1cc2oc(=O)c3c(c2cc1Cl)CCCC3)c1cccs1	–	–	95	–	–
Cc1cc(C)cc(NC(=O)[C@H](Cc2c[nH]c3ccccc23)NC(=O)[C@@H]2Cc3ccccc3CN2)c1	–	–	–	–	–
COc1cccc(Cn2c(NCC(C)C)nc3c2c(=O)n(C)c(=O)n3C)c1	–	–	–	–	–
CCOC(=O)N1CCN(C(=O)CSCC(=O)Nc2nc(-c3ccc(OC)cc3)cs2)CC1	–	–	–	–	–
SMILES	Beta cell apopt	Shn3 3UTR inh	Calb FLC	Jurkat NFkB inh	697 NFkB inh
Oc1c(C(Nc2cccc(C(F)(F)F)c2)c2ccncc2)ccc2cccnc12 (configuration not stated)	79	97	93	–	–
CCCNC(=S)N1CCC(NC(=O)Nc2ccc(C)cc2)CC1	–	–	–	–	–
Cc1nc(C(F)(F)F)c(C(=O)N/N=C(\N)c2ccccn2)s1	77	–	–	–	–
CN(C)C(=O)c1ccc(NC(=O)COC(=O)C2CCN(S(=O)(=O)c3ccc4c(c3)OCCO4)CC2)cc1	–	–	–	–	–
O=C(OCc1ccccc1)N(CCCCN(CCCNCc1ccccc1)C(=O)OCc1ccccc1)CCCNCc1ccccc1	·	99.1	·	·	·
CC(CCc1ccccc1)NC(=O)c1ccc(-n2cncn2)c([N+](=O)[O-])c1 (configuration not stated)	–	–	–	–	–
COc1ccc(C(=O)c2c(C(F)(F)F)oc3c2C(=O)c2ccccc2C3=O)cc1	115	97	–	–	–
CCc1ccc(Nc2n[n+](-c3ccccc3)c(-c3ccc(N(CC)CC)cc3)s2)cc1	108	–	–	–	–
